The panel holds about 83,000 compounds, 20% with a hit somewhere; the sample as a whole holds those more often.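 Single-concentration screen, 48 h exposure, 96-well plates. Endpoint: percent growth. Below 10 = active.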 Unmarked numbers belong to inactive results. The source made the active and inactive calls.
The compounds below were run on SW-620 colon (assay: NCI-60 one-dose screen, 48 h (100 = growth as untreated, 0 = no growth, -100 = all killed)). Conditions: 10 µM unless noted.
Experimental: Growth inhibition of the SW-620 human tumor cell line is measured as a screen for anti-cancer activity. Cells are grown in 96 well plates and exposed to the test compound for 48 hours. Compounds are tested at a single concentration, which is 10^-5 M for most compounds. The reported endpoint is percent growth (GI% or GIPRCNT), where numbers from 0 - 100% represent growth inhibition, and numbers from -100% - 0 represent cell death. For example, a value of 40 represents 60% growth inhibition. A value of 0 means no net growth occurred over the course of the experiment. A value of -40 indicates 40% of cells at the beginning of the experiment died by the end of the experiment. A value of -100 means all cells are dead at the end of the experiment.
NCI-60 Human Tumor Cell Lines Screen was performed using the standard one-dose NCI protocol, which is described in more detail at https://dtp.cancer.gov/discovery_development/nci-60/default.htm.
Compounds with GIPRCNT values below 10 were considered active. Activity score was based on GIPRCNT using the following formula: […]
Score is 0 for GIPRCNT values of 100 or above, 50 for GIPRCNT values of 0, and 100 for GIPRCNT values of -100.
With `Cc1ccc(/C=C(\C#N)n2nnc3cc(Cl)c(Cl)cc32)cc1` the growth was 16.3%. `CN(CCC(=O)/C(=C\c1ccccc1)c1ccc(Cl)cc1)Cc1ccccc1` was tested, and the growth was 4.45% (active). With `COc1ccc(-c2cn(-c3cccc(C(=O)/C=C/c4cc(OC)c(OC)c(OC)c4)c3)c(=O)[nH]2)cc1` the growth was -50.7% (active). Compound `CN(C)c1ccc(C#Cc2c(F)cccc2Cl)cc1` has a growth of 96%. With `COc1cccc(/C=C2\COc3ccc(O)cc3C2=O)c1OC` the growth was 30.5%. For `C=C(C)[C@@H]1CC[C@]2(CN)CC[C@]3(C)[C@H](CC[C@@H]4[C@@]5(C)CCC(N)[C@@](C)(CO)[C@@H]5CC[C@]43C)[C@@H]12` (stereo not given in full), the growth was -76.5% (active). `COc1ccc(OC)c(/C=C2\COc3ccc(O)c(O)c3C2=O)c1` was tested, and the growth was 9.79% (active). Compound `COc1ccc(Oc2nc(Nc3ccc(N4CCCCC4)nc3)ncc2NC(=O)c2cc(OC)cc(OC)c2)cc1` has a growth of 30.6%. For `O=C1C=CC(=Nc2cc(Br)c(O)c(Br)c2)C=C1`, the growth was 46.4%. Work on `CCOC(=O)N1CCc2c(sc3c2C(=O)N[C@H](c2ccc(OC)cc2)N3)C1` yielded a growth of 99.6%. In the case of `CC1(C)C(=O)/C(=C\c2cccnc2)C[C@]2(C)[C@H]3CC=C4[C@@H]5C[C@@](C)(C(=O)O)CC[C@]5(C)CC[C@@]4(C)[C@]3(C)CC[C@@H]12`, the growth is reported as 107%. `COc1ccccc1C(=O)NC(=S)Nc1ccc(-c2nc3ccccc3[nH]2)cc1` was tested, and the growth was 43.5%. `NC(N)=N/N=C(/c1ccccc1)c1ccccc1F` was tested, and the growth was 40%. In the case of `CCCCCCCCCCCCCCCCCC1=NCCN1C(=O)OCCO`, the growth is reported as -76.8% (active). `O=C(NCc1cccnc1)c1cc(-c2csc3c(=O)cc(N4CCOCC4)oc23)cc2c1OCCO2` was tested, and the growth was 46.9%. Compound `C=C1C(=O)O[C@H]2[C@H]1CC/C(Cn1cc(CNCCc3c[nH]c4ccccc34)nn1)=C\CC[C@@]1(C)O[C@@H]21` has a growth of 46.1%. For `CN(C)c1cnccn1`, the growth was 88.7%. `Clc1cnc(Nc2ccc(OCCN3CCCC3)cc2)nc1NCc1ccco1` was tested, and the growth was 6.11% (active). `COc1cc2c(O)n(CCCn3ccnc3)c3c4cnc5cccc(c(=O)c3c2cc1OC)c54` gave a growth of 20.4%. `CC(=[N-])N1CCC[C@@H](Nc2c3ccccc3nc3ccccc23)C1.[Cl][Pt].[NH-]CCC[NH-]` gave a growth of 20.5%. `COc1ccc(Cn2cnc3cc(C(=O)Nc4cccc5ccccc45)ccc32)c(OC)c1` gave a growth of 22.7% [30 µM]. `O=C(Nc1ccccn1)[C@H](O)[C@@H](O)C(=O)N1CCOCC1` was tested, and the growth was 110%. With `Cc1cc(NS(=O)(=O)c2ccccc2)c(OS(=O)(=O)c2ccccc2)cc1C` the growth was 107%. `Cc1nc(Nc2ccc(N)cc2)c2ccccc2n1` showed a growth of 99%. In the case of `CN1CCN(C2=C(Cl)C(=O)c3ccccc3C2=O)CC1`, the growth is reported as 98.8%. `COc1cc2nc(Nc3ccc(F)cc3)nc(N)c2cc1OC` was tested, and the growth was 103%. `CC(C)n1nc(C#Cc2cccc3cc(-c4cccc(C(F)(F)F)c4)ncc23)c2c(N)ncnc21` was tested, and the growth was 71.8%. Compound `Clc1ccc2[nH]c3c(NCCCN4CCOCC4)ncnc3c2c1` has a growth of 57.2%. With `COc1ccccc1NC(=O)Nc1ccc(-c2nc3ccccc3o2)cc1` the growth was 111%. For `Cc1cc2c(F)c(Oc3ncnc(Nc4ccc(N5C[C@@H](C)N[C@@H](C)C5)cc4)c3C#N)cc(F)c2[nH]1`, the growth was 3.6% (active). `Cc1ccc(S(=O)(=O)NN/C(N)=N\S(=O)(=O)c2cc(C)c(Cl)cc2SCc2ccccc2)cc1` was tested, and the growth was 96.6%. Work on `CCOC(=O)c1ccc(-c2ccc3cc(OC)ccc3c2)nc1C` yielded a growth of 102%. Work on `N#C/C(=C\c1ccc2c(c1)OCO2)n1nnc2ccccc21` yielded a growth of 12%. `COc1ccc2cc(-c3ccc(C(=O)NN)c(C)n3)ccc2c1` gave a growth of 107%. With `O=C(NCCN1CCC(O)CC1)c1cc2c(o1)C(=O)c1ccccc1C2=O` the growth was -78.3% (active). `CCN(CC)CCNc1ccc(C)c2sc3cc(C)ccc3c(=O)c12` gave a growth of 43.6%. For `C[C@@H]1CC[C@@H]2[C@@H]1[C@H](OC(=O)c1ccc3ccccc3c1)[C@]1(C3CCCCC3)C[C@@H](OC(=O)CO)[C@@]2(C)O1`, the growth was 65.1%. `C/C(Cc1ccc(Cl)cc1)=C(/c1ccc(Cl)cc1)c1ccc(OCCN(C)C)cc1` was tested, and the growth was -32.4% (active). `CN=C1C=CC(=C(c2ccc(N(C)C)cc2)c2ccc(N(C)C)cc2)C=C1` was tested, and the growth was 3.29% (active). For `O=C(Oc1ccc[nH]c1=O)c1cc([N+](=O)[O-])cc([N+](=O)[O-])c1`, the growth was 107%.

From PubChem BioAssay (NCI)
